Only some compounds are listed: those with a hit (about 12% of all), similar ones and a draw of the others.
G9a inh – blocks human histone lysine methyltransferase G9a | Q96KQ7 | G9a H3K9 monomethylation, AlphaScreen, 2 h | Potency, µM (titrated, usually from 102 µM), inactives show top-dose activity, negative = inhibition, usual class: inhibitors | 8.8% of 350,000 active | AID 504332; note: % is set by controls: 0 for no effect and ±100 for the full control effect; nearly all actives have a fitted effect of over 75% in size
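Using a bead-based AlphaScreen, monomethylated H3K9 product from 2 h room-temperature reactions (G9a 20 nM, peptide 500 nM, SAM 20 uM) was detected with 0.5 ug/mL rabbit anti-H3K9me1 antibody.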
Sfp inh – blocks B. subtilis Sfp PPTase activity | Q9F4F7 | Biochemical Sfp PPTase activity, qHTS | Potency, µM, without a hit: largest response in the series, negative = inhibition, hits mostly inhibitors | 3.5% of 310,000 active | AID 1490;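 note: the enzyme is Sfp with the accession as filed and its product quenches rhodamine fluorescence; 0% = enzyme reaction without inhibitor and -100% = no enzyme wells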
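Buffer: 50 mM Hepes-Na pH 7.6, 10 mM MgCl2, 0.01% Nonidet P-40, 0.01% BSA. Enzyme 15 nM, pre-exposed to compound 15 min; substrates then added and fluorescence change tracked over 30 min.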
L3MBTL1 inh – L3MBTL1 (human) inhibition | 0.66% of 230,000 active | Potency, µM (highest dose often 57.1 µM), inactives show top-dose activity, negative = inhibition, most hits filed as inhibitors | AlphaScreen L3MBTL1–H3K9me1 peptide binding | Q9Y468; note: % is set by controls: 0 for no effect and ±100 for the full control effect; nearly all actives have a fitted effect of over 60% in size
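L3MBTL1 50 nM + b-AHA-H3(1-15)K9me1 75 nM, 30 min RT; compound added, 30 min RT; streptavidin donor/Ni-chelate acceptor beads 10 ug/mL each final, 30 min RT dark; AlphaScreen read.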
BAZ2B inh – BAZ2B (human) inhibition; AlphaScreen BAZ2B-H3K14Ac peptide displacement; Potency, µM (top dose mostly 114 µM), for inactives: top-dose activity change, negative = inhibition, actives largely listed as inhibitors; 4.4% of 360,000 active; Q9UIF8; note: % is set by controls: 0 for no effect and ±100 for the full control effect; nearly all actives have a fitted effect of over 60% in size
Target sequence (Q9UIF8 whole entry, looked up): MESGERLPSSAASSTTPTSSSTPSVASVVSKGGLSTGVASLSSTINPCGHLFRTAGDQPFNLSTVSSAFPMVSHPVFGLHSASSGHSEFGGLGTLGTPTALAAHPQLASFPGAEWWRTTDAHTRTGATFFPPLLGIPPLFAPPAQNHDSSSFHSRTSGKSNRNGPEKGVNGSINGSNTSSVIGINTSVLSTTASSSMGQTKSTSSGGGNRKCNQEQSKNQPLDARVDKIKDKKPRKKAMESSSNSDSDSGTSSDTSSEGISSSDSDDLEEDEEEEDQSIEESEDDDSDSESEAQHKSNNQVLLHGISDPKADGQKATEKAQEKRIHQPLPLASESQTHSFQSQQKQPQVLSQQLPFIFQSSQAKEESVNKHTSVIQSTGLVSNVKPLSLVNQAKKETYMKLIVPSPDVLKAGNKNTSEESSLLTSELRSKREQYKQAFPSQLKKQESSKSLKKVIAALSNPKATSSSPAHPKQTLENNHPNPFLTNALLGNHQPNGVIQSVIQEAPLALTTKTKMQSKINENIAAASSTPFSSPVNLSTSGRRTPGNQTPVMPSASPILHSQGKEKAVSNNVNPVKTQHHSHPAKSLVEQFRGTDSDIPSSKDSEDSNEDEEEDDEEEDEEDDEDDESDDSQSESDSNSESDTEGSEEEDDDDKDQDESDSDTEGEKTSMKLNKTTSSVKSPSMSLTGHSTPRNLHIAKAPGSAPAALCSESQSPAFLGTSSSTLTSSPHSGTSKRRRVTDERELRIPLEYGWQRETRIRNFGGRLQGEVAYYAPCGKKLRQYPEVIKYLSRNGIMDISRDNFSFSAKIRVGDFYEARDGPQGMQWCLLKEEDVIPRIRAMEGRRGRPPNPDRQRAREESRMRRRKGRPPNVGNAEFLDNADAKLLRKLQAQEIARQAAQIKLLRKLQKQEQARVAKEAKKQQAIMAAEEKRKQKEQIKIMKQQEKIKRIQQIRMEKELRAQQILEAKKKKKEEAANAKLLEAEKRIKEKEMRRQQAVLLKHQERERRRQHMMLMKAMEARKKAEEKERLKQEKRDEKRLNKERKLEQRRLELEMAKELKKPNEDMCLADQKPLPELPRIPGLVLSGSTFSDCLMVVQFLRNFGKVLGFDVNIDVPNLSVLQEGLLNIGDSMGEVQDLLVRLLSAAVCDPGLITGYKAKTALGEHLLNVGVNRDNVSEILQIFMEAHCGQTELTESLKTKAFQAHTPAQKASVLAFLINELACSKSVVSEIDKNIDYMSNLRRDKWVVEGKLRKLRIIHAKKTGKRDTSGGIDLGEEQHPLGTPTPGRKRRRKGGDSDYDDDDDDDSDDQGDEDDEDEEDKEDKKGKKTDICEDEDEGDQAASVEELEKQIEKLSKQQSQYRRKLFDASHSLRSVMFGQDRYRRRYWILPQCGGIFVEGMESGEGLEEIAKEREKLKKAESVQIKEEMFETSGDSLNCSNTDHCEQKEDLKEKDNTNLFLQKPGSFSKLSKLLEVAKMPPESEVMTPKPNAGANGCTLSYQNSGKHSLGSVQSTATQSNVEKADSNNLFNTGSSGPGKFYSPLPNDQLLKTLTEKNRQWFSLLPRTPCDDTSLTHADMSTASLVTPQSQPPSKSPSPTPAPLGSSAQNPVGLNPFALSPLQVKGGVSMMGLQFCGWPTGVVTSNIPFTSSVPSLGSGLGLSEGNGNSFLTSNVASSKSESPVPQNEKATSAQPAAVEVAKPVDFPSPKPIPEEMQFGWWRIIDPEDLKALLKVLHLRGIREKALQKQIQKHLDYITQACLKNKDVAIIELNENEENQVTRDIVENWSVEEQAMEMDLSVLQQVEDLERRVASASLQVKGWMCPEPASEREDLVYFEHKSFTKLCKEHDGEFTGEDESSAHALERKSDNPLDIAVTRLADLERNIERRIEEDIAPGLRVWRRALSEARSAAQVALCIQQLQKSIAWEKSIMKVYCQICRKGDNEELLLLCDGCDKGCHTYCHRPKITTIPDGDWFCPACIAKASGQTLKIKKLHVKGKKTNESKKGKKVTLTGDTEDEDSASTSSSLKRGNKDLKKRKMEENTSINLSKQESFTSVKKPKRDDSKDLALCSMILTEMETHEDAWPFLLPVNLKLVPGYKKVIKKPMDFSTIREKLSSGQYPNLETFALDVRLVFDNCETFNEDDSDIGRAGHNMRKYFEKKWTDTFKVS
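BAZ2B (50 nM) with biotin-H3(5-23)K14Ac peptide (50 nM) in PBS pH 7.4, 0.01% Tween-20, preformed 30 min, then compound 30 min at room temperature; top concentration 110uM. AlphaScreen streptavidin donor/nickel chelate acceptor beads (10 ug/mL final), 20 min dark, signal read.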
JMJD2A Tudor inh – JMJD2A Tudor domain (human) inhibition | 4.4% of 390,000 active | AlphaScreen JMJD2A-Tudor / H3K4me3 peptide binding | Potency, µM (titrated, usually from 114 µM), without a hit: top-dose activity change, negative = inhibition, usual class: inhibitors; note: % is set by controls: 0 for no effect and ±100 for the full control effect; nearly all actives have a fitted effect of over 50% in size
HP1b binding inh – inhibitors of HP1-beta chromodomain binding to methylated histone tails; P83916; AlphaScreen HP1-beta / biotin-H3K9me3 peptide binding; Potency, µM (top dose mostly 114 µM), for the others: at the top dose activity change, negative = inhibition, most hits filed as inhibitors; 0.56% of 390,000 active; note: nearly all actives have a fitted effect of over 70% in size
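AlphaScreen: HP1-beta (50 nM) preformed 30 min with biotin-H3(1-18)K9me3 peptide (50 nM) in PBS pH 7.4, 0.01% Tween-20. Compound added for 30 min at RT, then streptavidin donor/nickel chelate acceptor beads (10 ug/mL) for 30 min.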
* marks the source's active call; other numbers are inactive results; ? = inconclusive; . = not tested or not shown; [ ] = remark or other dose. Calls come from the whole dose curve; as a rule, active = well fitted curve in the direction sought with a large enough effect; inconclusive = small, poorly fitted or top-dose-only effect, or another doubt; inactive = no such curve, though single readings can be large; an effect the other way counts as inactive or inconclusive. Potency is the fitted concentration of half-maximal effect.

SMILES	G9a inh	Sfp inh	L3MBTL1 inh	BAZ2B inh	JMJD2A Tudor inh	HP1b binding inh
CC1CCN(S(=O)(=O)c2ccc(C(=O)OC(C)C(=O)NC3CCCCC3C)cc2)CC1 (stereo not given)	32µM*	6%	.	-10%	-7%	20%
Clc1ccccc1Cn1c(/C=C/c2ccco2)nc2ccccc21	10µM*	50µM*	-11%	?	?	?
C#CCOCCOCCOCCNc1nc(N2CCN(C(=O)[C@H](CCCN=C(N)N)n3cc(C(N)[C@@H](C)CC)nn3)CC2)nc(N2CCN(C(=O)[C@H](CCC(=O)O)n3cc([C@@H](N)CCCCN)nn3)CC2)n1 (stereo not given in full)	.	.	-2%	.	89µM*	17%
O=C1CC(NNc2nc3ccccc3s2)C(=O)N1c1ccccc1 (stereo not given)	.	4%	3%	-5%	-5%	27%
CCOc1ccc(S(=O)(=O)N2CCOCC2)cc1NC(=O)C1CSC2(C)CCC(=O)N12 (stereo not given)	45µM*	.	-3%	-17%	-2%	15%
C=CCOc1ccccc1CN1CCC(n2nccc2NC(=O)c2ccccc2)CC1	-7%	11%	.	-9%	-14%	39%
Cc1ccc(N=Nc2ccc(O)c3ncccc23)cc1C	?	6%	.	-30%	?	-5%
Cn1c(CCc2nc3ccccc3[nH]2)n[nH]c1=S	?	?	.	0%	7.9µM*	17%
Cc1cccc(-n2c(-c3ccc(Br)o3)n[nH]c2=S)c1	.	.	.	.	79µM*	22%
COc1ccc(-n2nc(C(=O)Nc3cc(C)ccn3)c3c4ccccc4n(C)c3c2=O)cc1Cl	-28%[59 µM]	.	.	.	-9%	23%
O=C(O)/C=C/c1ccc(S(=O)(=O)Nc2ccccc2C(=O)Nc2ccc(F)cc2)cc1	?	1%	.	-8%	-1%	8%
COc1cc(O)ccc1-c1nc2ccc(Br)cn2c1Nc1ccccc1C	?	.	.	?	?	-12%
COc1ccc(-n2nnnc2SCC(=O)NCc2ccco2)cc1OC	50µM*	11%	-3%	?	-22%	5%
Cc1cc(NC(=O)CSc2nnc(-c3ccc(Br)o3)n2Cc2ccccc2)no1	-48%[59 µM]	-7%	-3%	-18%	-11%	21%
CN(CC(=O)O)Cc1nc2ccccc2[nH]1	1.3µM*	89µM*	.	20µM*	-71%	32%
O=C(CN1C(=O)/C(=C/c2ccccc2)SC1=S)Nc1cccnc1	11%	-18%	-14%	?	-8%	52%
O=[N+]([O-])c1cc2c(cc1/C=N/NS(=O)(=O)c1ccc(Br)cc1)OCO2	11µM*	-28%	-4%	-37%	2%[11.4 µM]	?
Cc1ccc(-n2ncc(C(=O)NCc3ccccc3)c2C2CCN(C(=O)OC(C)(C)C)CC2)cc1	?	.	.	3%[57.1 µM]	-22%	12%
N#CC1=C(S)N(c2ccccc2)C(c2ccc(-c3ccc(Cl)c(Cl)c3)o2)NC1=O (stereo not given)	?	35µM*	.	?	?	-6%
O=c1/c(=C\c2cccnc2)sc2nc3ccccc3n12	-3%[12.7 µM]	8%	.	3%	-4%	26%
O[C@@H]1COC2[C@@H](O)CO[C@@H]21 (stereo not given in full)	.	-6%	.	.	.	.
Clc1ccc(C=NN2CCCCCC2)cc1Cl	.	.	.	.	?	17%
O=c1c2ccccc2nc2n1CCO2	-3%	27%	.	5%	-4%	12%
Cc1ccc(N2CCN(C(=O)c3cc(-c4ccc(F)cc4)[nH]c3C)CC2C)cc1 (stereo not given)	?	-11%	.	45µM*	?	?
Cn1nnc2c(N3CCN(c4ccccc4Cl)CC3)ncnc21	1%[59 µM]	.	.	-11%	-7%	-5%
SMILES	G9a inh	Sfp inh	L3MBTL1 inh	BAZ2B inh	JMJD2A Tudor inh	HP1b binding inh
CCOc1ccc(C(=O)CCC(=O)N2CCN(c3ccc(O)cc3)CC2)cc1	.	.	-3%	.	-32%	1%
CC[C@]12c3[nH]c4cc(CCC(=O)N(C)C)ccc4c3CCN1C(=O)[C@@H](CC(=O)NCC13CC4CC(CC(C4)C1)C3)C[C@@H]2C(=O)N1CCN(C(=O)c2ccco2)CC1	.	.	6%	.	-18%	26%
CCNC(=O)/C(C#N)=C/c1c(N2CCN(Cc3ccc4c(c3)OCO4)CC2)nc2c(C)cccn2c1=O	-65%	3%	-7%	?	3%	34%
Cc1cn2c(=O)c(C(=O)NCc3ccc4c(c3)OCO4)cnc2s1	3%[59 µM]	.	-2%	-4%	-1%	23%
COC(=O)CSc1nc2ccccc2o1	8%[59 µM]	7%	5%	-6%	4%	14%
COc1ccc(C(=O)NC(=S)NNC(=O)c2ccc(NC(C)=O)cc2)cc1Br	40µM*	9%	15%	-2%	-15%	12%
Nc1sc(-c2ccccc2)c(Cc2ccccc2)c1C(=O)O	50µM*	-8%	.	.	?	?
Cc1cc2c(NCCc3ccccc3)ncnc2s1	50µM*	-6%	.	?	3%	34%
CC1C=CCC2C(=O)N(c3ccc(Cl)cc3O)C(=O)C12 (stereo not given)	9%[59 µM]	3%	1%	8%	16µM*	?
CCC(=O)Nc1nc(C)c(-c2csc(Nc3cccc(C(=O)O)c3)n2)s1	45µM*	20µM*	-23%	?	-21%	-18%
CCN(CC)C(=S)S	?	45µM*	.	.	.	.
OC(C#CCN1CCOCC1)(c1ccccc1)C1CC1 (stereo not given)	45µM*	-8%	3%	?	-22%	22%
O=C1/C(=C\c2cc(Cl)c(O)c(Cl)c2)SC(=S)N1Cc1ccccc1	14µM*	?	.	50µM*	50µM*	?
CC(=O)c1ccc(NC(=O)C2C3C=CC(O3)C2C(=O)O)cc1 (stereo not given)	?	11%	.	2%	?	4%
O=c1cc(O)c2c(=O)n(C3CCCCC3)c3ccccc3c2o1	?	-5%	-6%	?	-31%	30%
CCOC(=O)C(=NC1CCCCC1)NNc1cccc(C(F)(F)F)c1	50µM*	1%	-5%	-27%	-36%	3%
CCCCc1cc2c(cn1)=C(OC(=O)C1CCCC1)C(C)(OC(=O)CC)C(=O)C=2 (stereo not given)	.	10%	.	.	.	.
C=CCNC(=O)C1CC1(c1ccccc1)c1ccccc1 (stereo not given)	-2%[59 µM]	4%	-21%	0%	1%	35%

Screening results: PubChem, National Center for Advancing Translational Sciences (NCATS)
